The whole screen tested about 2,000 compounds, of which about 45 (2%) were called active. What follows is part of a selection rich in actives, with near analogues and random picks from the rest. Values without a mark were called inactive.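 The calls were made as follows: active = inhibition above the mean of all tested compounds plus 3 SD (cut at about 49% in these data); inactive = the rest.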
Target: Perilipin-5 (Homo sapiens) + 1-acylglycerol-3-phosphate O-acyltransferase ABHD5 (Homo sapiens) (UniProt Q00G26+Q8WTS1)
Sequence (Q00G26 whole entry, looked up): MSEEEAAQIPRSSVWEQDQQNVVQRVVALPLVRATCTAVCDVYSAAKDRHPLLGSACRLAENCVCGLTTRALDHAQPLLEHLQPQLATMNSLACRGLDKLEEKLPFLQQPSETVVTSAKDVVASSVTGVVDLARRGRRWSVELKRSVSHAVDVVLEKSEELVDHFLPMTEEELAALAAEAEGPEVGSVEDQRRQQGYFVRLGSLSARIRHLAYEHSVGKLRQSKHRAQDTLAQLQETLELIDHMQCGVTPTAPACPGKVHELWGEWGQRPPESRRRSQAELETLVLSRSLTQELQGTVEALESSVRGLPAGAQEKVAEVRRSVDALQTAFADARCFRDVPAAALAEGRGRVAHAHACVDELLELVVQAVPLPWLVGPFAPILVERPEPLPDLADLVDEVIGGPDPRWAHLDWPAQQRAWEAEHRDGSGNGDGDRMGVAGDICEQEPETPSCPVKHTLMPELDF
Sequence (Q8WTS1 whole entry, looked up): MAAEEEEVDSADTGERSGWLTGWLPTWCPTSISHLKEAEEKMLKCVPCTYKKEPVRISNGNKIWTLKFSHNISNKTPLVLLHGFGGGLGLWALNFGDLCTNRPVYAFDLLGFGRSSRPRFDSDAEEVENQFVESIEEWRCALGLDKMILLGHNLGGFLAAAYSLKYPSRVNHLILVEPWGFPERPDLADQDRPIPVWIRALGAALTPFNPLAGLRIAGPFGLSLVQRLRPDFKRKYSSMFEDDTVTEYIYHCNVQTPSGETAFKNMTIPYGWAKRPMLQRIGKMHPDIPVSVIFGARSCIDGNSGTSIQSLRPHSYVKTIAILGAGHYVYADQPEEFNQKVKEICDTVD
Assay: ABHD5-PLIN5 interaction inhibitors, pilot screen, cell lysate, split luciferase complementation, luminescence, NIH validation set (AID 493035);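 as to inhibition: 0% = DMSO only wells while the 100% control is not stated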
Settings: split G. princeps luciferase complementation, lysates, 4 h; at 7.9 µM, stronger effect = higher value

Structure (SMILES) | inhibition
CCN(CC)C(=S)SSC(=S)N(CC)CC | 95.2% (active)
c1coc(-c2nnc3n2C2(CCCC2)Cc2ccccc2-3)c1 | -2.54%
N#C/C(=C\c1ccc(O)c(O)c1)C(=O)NCCCc1ccccc1 | 28.2%
COc1ccccc1C(CC(=O)Nc1ccccc1C)c1ccc(OC(C)C)cc1 (stereo not drawn) | 1.65%
Cc1nnc(SCC(=O)N2CCCC(C(=O)c3ccc(Cl)cc3)C2)o1 (stereo not drawn) | 0.98%
CC(=O)N/C(=C/c1ccc2c(c1)OCO2)C(=O)NCCO | 2.23%
COc1ccc(C2=NOC(COc3ccc4c(C)cc(=O)oc4c3)C2)c(OC)c1 (stereo not drawn) | 27.1%
CCOC(=O)C(=Cc1ccccc1OC)C(=O)OCC | 47.9% (active)
O=C1ON=C(c2ccc(Cl)cc2)/C1=C/c1ccc(O)cc1 | 70.2% (active)
Cn1c(=O)[nH]c(=O)c2c1nc(NCc1ccco1)n2CCCc1ccccc1 | -10%
CC1(C)C2CCC1(C(=O)O)c1nc3ccccc3nc12 (stereo not drawn) | -0.64%
Cc1ccc(-c2nnc(-c3ccc4c(c3)OCO4)o2)cc1 | -9.18%
CC(C)C[C@H](NC(=O)NC(C)C)C(=O)O | -0.17%
Cc1ccc(CSCC(=O)NCCCN2CCOCC2)cc1 | 2.33%
CNc1nc(N(C)C)nc(N(C)C)n1 | -0.61%
COc1ccc(-c2c3c(=O)n(C)c(=O)n(C)c3cn2C2CCCCC2)cc1 | 7.04%
C/C(=N\NC(=O)C1(C)CC1(Br)Br)c1ccc([N+](=O)[O-])cc1 (stereo not drawn) | -8.2%
COc1ccc(C(=O)Nc2nc3ccccc3c(=O)[nH]2)cc1 | 0.27%
O=C(/C=C/c1ccccc1)c1ccccc1 | 69.7% (active)
Nc1ccc2cn[nH]c2c1 | -10.6%
COc1ccc(C(=O)Nc2ccccc2C(=O)NC(Cc2c[nH]c3ccccc23)C(=O)O)cc1 (stereo not drawn) | 1.79%
CCOC(=O)C1=C(C)N[C@@]2(O)c3ccccc3C(=O)[C@@]12O | 10.3%
COC(=O)C1=C(C)N(Cc2ccco2)C(=O)/C1=C\c1ccc([N+](=O)[O-])cc1 | 84.5% (active)
Cc1ccc2[nH]c3c(=O)n(CCCN4CCN(C)CC4)cnc3c2c1 | -5.12%
CC1(C)CC(NC(=O)C23CCC(C)(C(=O)C2=O)C3(C)C)CC(C)(C)N1 (stereo not drawn) | -7.41%

Structure (SMILES) | inhibition
COc1ccc(C2C(=O)c3ccccc3C2=O)cc1 | -1.24%
COc1ccccc1C(O)c1nccn1C (stereo not drawn) | -0.96%
COc1ccc(OC(C)C(=O)Nc2ccccc2F)cc1 (stereo not drawn) | 2.02%
COc1c(C=O)c(CCN(C)C(=O)c2ccc(F)cc2)cc2c1OCO2 | 3.02%
COc1cccc(OCC(O)CO)c1 (stereo not drawn) | -6.51%
O=C(NO)c1ccccc1O | -11.8%
Cc1ccc(C(=O)O)cc1NC(=O)c1cccs1 | -5.26%
O=C(NC(=S)Nc1ccc(N2CCN(C(=O)c3ccccc3)CC2)cc1)c1cccs1 | 11.4%
CCc1c(C)c2ccc(OCC(=O)OC(C)C)c(C)c2oc1=O | -3.95%
CS(=O)(=O)Oc1ccc2c(c1)O/C(=C\C=C\c1ccccc1)C2=O | 53.5% (active)
COc1ccc(/C=C2\CCn3c2nc2cc(C(=O)O)ccc2c3=O)cc1OC | -3.54%
CN(C)CCCN1c2ccccc2Sc2ccccc21 | -13%
C=CCOc1ccc(C(=O)CC)cc1OC | -3.26%
O=C(c1ccc(Cl)cc1)C1CCCN(C(=O)/C=C/c2ccccn2)C1 (stereo not drawn) | 8.56%
O=C(O)C1[C@H]2C(=O)N(C3CCCC3)C[C@]23C=C[C@H]1O3 (stereo partly drawn) | -13.3%
NC(N)=N/N=C/c1ccc(OS(=O)(=O)c2ccccc2)cc1 | -1.57%
CSCCC(NC(=O)OC(C)(C)C)C(=O)Oc1ccc2c(=O)c(-c3ccc4c(c3)OCCO4)coc2c1 (stereo not drawn) | 69.1% (active)
Cc1cccc(C(=O)c2cccc(C)c2)c1 | -8.84%
COc1cc(C(=O)Nc2cccc(-c3nnc(-c4ccco4)o3)c2)ccc1OC(C)=O | -3.44%
CNS(=O)(=O)c1ccc(C)cc1 | -16.6%
COc1cc2c3c(c1)C(C)CC(C)(C)N3C(=O)C2=O (stereo not drawn) | 3.84%
O=C(COc1ccc2ccc(=O)oc2c1)c1ccccc1 | -3.28%
COc1cc(C2Nc3ccccc3NC3=C2C(=O)CC(c2ccc(OC)c(OC)c2)C3)ccc1O (stereo not drawn) | 1.84%
COc1ccc(C2=C(CN(C)C)C(c3ccccc3)c3ccccc3O2)cc1 (stereo not drawn) | 1.13%
N#C/C(=C/c1ccccc1)C(=O)NCc1ccccc1 | 62.6% (active)

Structure (SMILES) | inhibition
COc1ccc(CN2CCCCC2C(=O)Nc2ccc(OC)c(OCC(C)C)c2)cc1OC (stereo not drawn) | -8.58%
COc1ccc(O)c(C(=O)/C=C/c2cc3ccccc3o2)c1 | 73.2% (active)
Cc1ccc(S(=O)(=O)n2ccnc2)cc1C | -3.74%
O=C(/C=C/c1ccccc1)NC(=O)c1ccccc1O | 12.7%
O=C(O)CCCCCN1C(=O)C(=O)/C(=C(/O)c2ccccc2)C1c1ccccc1 (stereo not drawn) | -14.1%
O=C(NCCO)c1ccc2[nH]c3ccccc3c2c1 | -4.84%
CCNC(=O)C12CCC(C)(C(=O)O1)C2(C)C (stereo not drawn) | -5.33%
COc1ccc(C)cc1S(=O)(=O)Nc1ccc(F)cc1 | 0.68%
COc1ccc(N2CCN(C(=S)NCc3ccccc3)CC2)cc1 | 10.2%
N/C(=N\OC(=O)CCCOc1ccc(Cl)cc1Cl)c1ccccn1 | -4.4%
COc1ccc(C2=CC(=O)C=CC2=O)cc1 | 69.1% (active)
COC(=O)[C@@H](N)CS | 78.9% (active)
CCc1cc(=O)oc2cc3occ(-c4ccc(OC)c(F)c4)c3cc12 | 14.2%
Nc1ccc(-c2nc3ncccc3o2)c(Cl)c1 | -10.8%
O=C1C=CC(=O)C(C2=C3C(=O)N(CCc4ccccc4)CC(=O)N3CCC2)=C1 | 74.5% (active)
COC(=O)c1ccc(C(=O)OC)c(NC(=O)C(C)C)c1 | -13.5%
Cc1ccc(N2C(=O)c3ccccc3C2=O)cc1C | -3.44%
COc1ccc(C2CC(c3c(O)cc(C)oc3=O)=NCCS2)c(OC)c1 (stereo not drawn) | 22.5%
O=C(CCCCCCCC(=O)c1ccccc1)c1ccccc1 | -4.5%
N/C(=N\OC(=O)/C=C/c1ccccc1)c1ccc(Br)cc1 | -11.8%
CCCC(CCC)C(=O)OC1C[C@H]2CC[C@@H](C1)[N+]2(C)C (stereo partly drawn) | -9.28%
COC(=O)c1ccc(=O)n(Cc2ccco2)c1 | 18.6%
COc1ccc(NC(=O)C2C(=O)N(CCO)C3(C)CC2c2ccccc2O3)cc1 (stereo not drawn) | -8.28%
COc1ccc(/C=C/C(=O)Nc2ccccc2C(=O)O)cc1OC | -12.4%
Cc1cc(C)c(NC(=O)NC(=O)C(Cl)(Cl)Cl)c(C)c1 | -18.5%

Structure (SMILES) | inhibition
O=C(Nc1ncc2c(n1)CC(c1ccco1)CC2=O)c1ccco1 (stereo not drawn) | 0.31%
COc1ccc(/C=C\C(=O)c2c(O)ccc3c(C)cc(=O)oc23)cc1OC | 59.1% (active)
COC(=O)C1=C(C)NC(C)=C(C(=O)OC)C1c1ccccc1[N+](=O)[O-] | active
Cc1cc(=O)c2c(O)c(O)ccc2o1 | -3.3%
CC1=CC(C)(C)N2C(=O)C3(NCCc4c3[nH]c3ccccc43)c3cc(C)cc1c32 (stereo not drawn) | -1.07%
CCOc1ccc(CC2c3cc(OCC)c(OCC)cc3CCN2C(=O)CN2CCN(C)CC2)cc1OCC (stereo not drawn) | -0.88%
CC(=O)OCC1OC(n2ccc(=O)[nH]c2=O)C(O)C1O (stereo not drawn) | -2.69%
O=C(O)CCn1c(=S)n(CCC(=O)O)c2ccccc21 | 8.91%
CC1(C)c2ccccc2N2CC(=O)N(CC(N)=O)C21C (stereo not drawn) | 4.9%
CCc1oc2ccccc2c1C(=O)c1cc(Br)c(O)c(Br)c1 | 50.7% (active)
Cc1ccccc1OCCSc1nc2ncnc(N)c2[nH]1 | -10.3%
Cn1cc(/C=C/C(=O)c2ccccc2)c2ccccc21 | 13.7%
CC/C(=C1/C(=O)CC(C)(C)C(C(=O)OC)C1=O)N1CCCC1 (stereo not drawn) | 6.45%
COc1cc2c(cc1OC)/C(=C/c1ccc(Cl)cc1)C(=O)OC2 | 33.3%
Cn1c(=O)c(C(=O)NCCO)c(O)c2ccccc21 | -4.23%
COc1ccc([C@H]2[C@H](C(=O)OC(C)(C)C)N3N=Cc4ccccc4C3C23C(=O)c2ccccc2C3=O)cc1OC (stereo partly drawn) | 0.07%
CCOc1cc2c(cc1OCC)C(c1ccccc1)N(c1ccc(C(=O)O)cc1)C(=O)C2 (stereo not drawn) | 5.15%
O=C(Nc1ccc(Oc2c(F)c(F)c(F)c(F)c2F)cc1)OC1CCN2Cc3ccccc3N=C12 (stereo not drawn) | 69.3% (active)
COc1ccc(-c2cc(C(=O)N3CCOCC3)c3cc(C)ccc3n2)cc1 | -3.27%
COc1ccc(C(=O)Nc2ccccc2C(=O)NCCCn2ccnc2)cc1 | -6.29%
O=C1CCCN1C(=O)CCC(=O)N1CCCC1=O | 4.49%
CC(=O)N[C@@H](CS)C(=O)O | -2.08%
O=C(COc1ccc2c(-c3ccccc3)cc(=O)oc2c1)NCc1cccs1 | 9.91%

— PubChem BioAssay AID493035 (The Scripps Research Institute Molecular Screening Center, 2011)
